SMILES strings stand for the structures. Records with an inconclusive call do not appear. Entries that show only a call come without a potency. Active and inactive are the calls of the source. Calls come from the whole dose curve; as a rule, active = well fitted curve in the direction sought with a large enough effect; inconclusive = small, poorly fitted or top-dose-only effect, or another doubt; inactive = no such curve, though single readings can be large; an effect the other way counts as inactive or inconclusive. Square brackets hold non-standard residues; d marks the D form. Peptide text beside a SMILES is read from it. ξ: configuration not given here. ξL = CC(C)CC(N)C(=O)O

Test system in one assay: not listed separately
The experiment in a line: HEK293 12hr Apoptosis Induction qHTS against the NCATS CANVASS Library (AID 1347361). To be noted: HEK293 caspase-3/7 Caspase-Glo luminescence; series mostly up to 46.1 µM. The procedure, abridged:
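Apoptosis in HEK293 was scored as caspase-3/7 luminescence following 12 h treatment with a compound concentration series in qHTS format.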
A general note: Quantitative high-throughput screening tests each substance at several concentrations.
Regarding `O[C@H]1C=C2[C@H]3CN(Cc4cc5c(cc43)OCO5)[C@H]2C[C@@H]1O`, the call was inactive. With `CC[C@@H](c1cc(OC)c(OC)cc1OC)[C@H](C)[C@@H](/C(C)=C/c1cc(OC)c(OC)cc1OC)c1cc(OC)c(OC)cc1OC`, the result was inactive. Take `CC[C@@H](C)[C@H]1NC(=O)C(CC(C)C)NC(=O)[C@@H](CC(C)C)NC(=O)[C@H](Cc2c[nH]c3ccccc23)NC(=O)CNC(=O)[C@@H](CC(N)=O)NC1=O` (stereo partly drawn) (cyclo(GW[dL][ξL][dI][dN])): the compound was called inactive. On to `CN1CCc2cc3c(c4c2C1(C)C(=O)c1cc(O)ccc1-4)OCO3` (centres undefined), for which the call was inactive. Still for that read-out and setting: the value for `COc1cc2c(cc1OC)[C@@H](c1ccc3c(c1)OCO3)C(C)[C@@H](C)C2=O` (some centres undefined) was “inactive”; that for `CC(C)[C@@H]1CC(=O)c2coc3c2[C@H]1C[C@@H](C)C3=O` was “inactive”. For the compound `COc1cc2oc3ccccc3c(=O)c2cc1OC`, the call was inactive.

Consider `COC(=O)[C@@]1(C)CCC[C@]2(C)c3cc(OC)ccc3CC[C@@H]12`, for which the outcome was inactive. For the compound `COc1cc2ccc(=O)oc2c(O)c1O[C@@H]1O[C@H](CO)[C@@H](O)[C@H](O)[C@H]1O`, the result was inactive.

Turning to `CC[C@H]1[C@@H](C)[C@@H](c2cc(OC)c(OC)cc2OC)[C@H](C)[C@@H](c2cc(OC)c(OC)cc2OC)[C@@]12C=C(OC)C(=O)C=C2OC`, the compound was called inactive.

Take `O=C1CCC(=O)N(O)CCCCCNC(=O)CCC(=O)N(O)CCCCCNC(=O)CCC(=O)N(O)CCCCCN1`: the compound was called inactive. `C=C1C[C@H]2O[C@@H]3[C@@H]4[C@H](CC[C@@](C)(O)[C@@H]42)[C@H](C)COC3(C)[C@@H](OC(=O)CCCCCCC)C[C@H]1O` (some centres undefined): the result was inactive. Consider `CC1=C(C)C(=O)OC(C(C)C2(O)CCC3C4C5OC5C5(O)CC=CC(=O)C5(C)C4CCC32C)C1` (centres undefined), for which the compound was classed as inactive. Take `C[C@H](CCC(O)C(C)(O)CO)[C@@]1(O)CC[C@@]2(C)C3=C(CC[C@@]21C)[C@@]1(C)CCC(OC(=O)CCC(=O)O)C(C)(C)[C@@H]1CC3` (some centres undefined): the outcome was inactive. As for `COc1cc(C2C3=C(Cc4cc5c(cc42)OCO5)C(=O)OC3)cc(OC)c1OC` (centres undefined), the outcome was inactive. Turning to `C=C[C@@](C)(O)CC[C@@H]1[C@@]2(C)CCCC(C)(C)[C@@H]2CC[C@@]1(C)O`, the call was inactive. On to `COc1ccc([C@@H]2c3cc4c(cc3C(=O)[C@H](C)C2C)OCO4)cc1OC` (some centres undefined), for which the result was inactive. Take `C/C(=C\[C@H](C)C(=O)C[C@H](O)CC1CC(=O)NC(=O)C1)[C@@H]1OC(=O)CCCC/C=C/[C@@H](O)C[C@@H]1C`: the call was inactive.

`CC1=C[C@H]2[C@H]3C(=O)C(c4ccc(O)cc4)=C[C@@]3(c3ccc(O)cc3)[C@@H]1C(=O)[C@]2(C)O`: the call was inactive. Take `C=C1C(=O)O[C@H]2[C@H]1CCC(C)=C1CC[C@@](C)(O)[C@@H]12`: the compound was called inactive.

As to `C/C(=C\[C@H](C)C(=O)/C=C/CC1CC(=O)NC(=O)C1)[C@@H]1OC(=O)CCCC/C=C/[C@H](O)[C@@H](O)[C@@H]1C`, the compound was called inactive.

Regarding `C[C@H](c1cnc(N)[nH]1)c1ccc(O)c2[nH]cc(-c3cnc(-c4c[nH]c5ccccc45)c(=O)[nH]3)c12`, the compound was classed as inactive.

On to `COc1ccc([C@@H]2c3cc4c(cc3C[C@H](C)C2C)OCO4)cc1OC` (some centres undefined), for which the outcome was inactive. Regarding `CC[C@@H]1[C@H](C)[C@H](c2cc(OC)c(OC)cc2OC)[C@@H](C)[C@H](c2cc(OC)c(OC)cc2OC)[C@]12C=C(OC)C(=O)C=C2OC`, the result was inactive. Still for that read-out and setting: the value for `C[C@H]1CCC2(OC1)O[C@H]1C[C@H]3[C@@H]4CC(=O)[C@]5(O)C[C@H](O)CC[C@@]5(C)[C@H]4CC[C@@]3(C)[C@H]1[C@H]2C` (some centres undefined) was “inactive”.

For `C/C1=C/[C@@H](C)[C@H](O)C/C=C/CC/C=C/C(=O)O[C@@H]1[C@H](C)C(=O)CCCC1CC(=O)NC(=O)C1`, the compound was called inactive.

The next assay relates to NAD(P)H diaphorase (Clostridium kluyveri). The assay can be described thus: Diaphorse counterscreen qHTS: Assay Interference Panel against the NCATS CANVASS Library (AID 1347362). To be noted: Diaphorase enzyme, resazurin to resorufin fluorescence; series mostly up to 57.5 µM. In a few lines: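 Clostridium kluyveri diaphorase in PBS + 0.01% Tween-20 preincubated 15 min with compounds. Resazurin and NADH then added for 5 min at room temperature in the dark; resorufin fluorescence read (ex 525, em 598).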
Consider `O[C@H]1C=C2[C@H]3CN(Cc4cc5c(cc43)OCO5)[C@H]2C[C@@H]1O`, for which the Potency entry was “inactive”. Take `C/C=C/c1cc2c(c(=O)o1)C(=O)[C@@H](O)[C@H](C)O2`: the Potency entry was “inactive”. As to `CC[C@@H](C)[C@H]1NC(=O)C(CC(C)C)NC(=O)[C@@H](CC(C)C)NC(=O)[C@H](Cc2c[nH]c3ccccc23)NC(=O)CNC(=O)[C@@H](CC(N)=O)NC1=O` (stereo partly drawn) (cyclo(GW[dL][ξL][dI][dN])), the Potency entry is “inactive”.

Regarding `CN1CCc2cc3c(c4c2C1(C)C(=O)c1cc(O)ccc1-4)OCO3` (centres undefined), the Potency result is “inactive”.

For `COc1cc2c(cc1OC)[C@@H](c1ccc3c(c1)OCO3)C(C)[C@@H](C)C2=O` (some centres undefined), the Potency entry is “inactive”. Same read-out and setting: the value for `CC(C)[C@@H]1CC(=O)c2coc3c2[C@H]1C[C@@H](C)C3=O` was “inactive”; that for `COc1cc2oc3ccccc3c(=O)c2cc1OC` was “inactive”; that for `COC(=O)[C@@]1(C)CCC[C@]2(C)c3cc(OC)ccc3CC[C@@H]12` was “inactive”. Regarding `COc1cc2ccc(=O)oc2c(O)c1O[C@@H]1O[C@H](CO)[C@@H](O)[C@H](O)[C@H]1O`, the Potency entry is “inactive”. Same read-out and setting: the same measure for `O=C1CCC(=O)N(O)CCCCCNC(=O)CCC(=O)N(O)CCCCCNC(=O)CCC(=O)N(O)CCCCCN1`: “inactive”; for `CC1=C(C)C(=O)OC(C(C)C2(O)CCC3C4C5OC5C5(O)CC=CC(=O)C5(C)C4CCC32C)C1` (centres undefined): “inactive”; for `C[C@H](CCC(O)C(C)(O)CO)[C@@]1(O)CC[C@@]2(C)C3=C(CC[C@@]21C)[C@@]1(C)CCC(OC(=O)CCC(=O)O)C(C)(C)[C@@H]1CC3` (some centres undefined): “inactive”. Consider `COc1cc(C2C3=C(Cc4cc5c(cc42)OCO5)C(=O)OC3)cc(OC)c1OC` (centres undefined), for which the Potency result was “inactive”. Turning to `CO[C@@H]1[C@H](O)[C@@H](C)O[C@@H](OC[C@@H]2C(C)OC(=O)/C=C/[C@H](C)C(O[C@@H]3O[C@H](C)CC4(OC(=O)O[C@@H]4C)C3O)[C@@H](C)CC(C)C(=O)/C=C/[C@H]3OC23)[C@@H]1OC` (some centres undefined), the Potency entry was “inactive”. In the case of `C=C[C@@](C)(O)CC[C@@H]1[C@@]2(C)CCCC(C)(C)[C@@H]2CC[C@@]1(C)O`, the Potency entry was “inactive”. As to `C/C(=C\[C@H](C)C(=O)C[C@H](O)CC1CC(=O)NC(=O)C1)[C@@H]1OC(=O)CCCC/C=C/[C@@H](O)C[C@@H]1C`, the Potency entry is “inactive”. On to `CC1=C[C@H]2[C@H]3C(=O)C(c4ccc(O)cc4)=C[C@@]3(c3ccc(O)cc3)[C@@H]1C(=O)[C@]2(C)O`, for which the Potency entry was “inactive”. `C=C1C(=O)O[C@H]2[C@H]1CCC(C)=C1CC[C@@](C)(O)[C@@H]12`: the Potency result was “inactive”. For `C/C(=C\[C@H](C)C(=O)/C=C/CC1CC(=O)NC(=O)C1)[C@@H]1OC(=O)CCCC/C=C/[C@H](O)[C@@H](O)[C@@H]1C`, the Potency entry was “inactive”. Same read-out and setting: the value for `COc1ccc([C@@H]2c3cc4c(cc3C[C@H](C)C2C)OCO4)cc1OC` (some centres undefined) was “inactive”; that for `C[C@H]1CCC2(OC1)O[C@H]1C[C@H]3[C@@H]4CC(=O)[C@]5(O)C[C@H](O)CC[C@@]5(C)[C@H]4CC[C@@]3(C)[C@H]1[C@H]2C` (some centres undefined) was “inactive”; that for `C/C1=C/[C@@H](C)[C@H](O)C/C=C/CC/C=C/C(=O)O[C@@H]1[C@H](C)C(=O)CCCC1CC(=O)NC(=O)C1` was “inactive”. Consider `C=C1C[C@H]2O[C@@H]3[C@@H]4[C@H](CC[C@@](C)(O)[C@@H]42)[C@H](C)COC3(C)[C@@H](OC(=O)CCCCCCC)CC1=O` (some centres undefined), for which the Potency entry was “inactive”.

Source of the values: PubChem BioAssay (NCATS).
